Assay [1] has as its target T1, Ephrin type-B receptor 3 (Homo sapiens) (UniProt P54753).
T1 sequence (whole entry): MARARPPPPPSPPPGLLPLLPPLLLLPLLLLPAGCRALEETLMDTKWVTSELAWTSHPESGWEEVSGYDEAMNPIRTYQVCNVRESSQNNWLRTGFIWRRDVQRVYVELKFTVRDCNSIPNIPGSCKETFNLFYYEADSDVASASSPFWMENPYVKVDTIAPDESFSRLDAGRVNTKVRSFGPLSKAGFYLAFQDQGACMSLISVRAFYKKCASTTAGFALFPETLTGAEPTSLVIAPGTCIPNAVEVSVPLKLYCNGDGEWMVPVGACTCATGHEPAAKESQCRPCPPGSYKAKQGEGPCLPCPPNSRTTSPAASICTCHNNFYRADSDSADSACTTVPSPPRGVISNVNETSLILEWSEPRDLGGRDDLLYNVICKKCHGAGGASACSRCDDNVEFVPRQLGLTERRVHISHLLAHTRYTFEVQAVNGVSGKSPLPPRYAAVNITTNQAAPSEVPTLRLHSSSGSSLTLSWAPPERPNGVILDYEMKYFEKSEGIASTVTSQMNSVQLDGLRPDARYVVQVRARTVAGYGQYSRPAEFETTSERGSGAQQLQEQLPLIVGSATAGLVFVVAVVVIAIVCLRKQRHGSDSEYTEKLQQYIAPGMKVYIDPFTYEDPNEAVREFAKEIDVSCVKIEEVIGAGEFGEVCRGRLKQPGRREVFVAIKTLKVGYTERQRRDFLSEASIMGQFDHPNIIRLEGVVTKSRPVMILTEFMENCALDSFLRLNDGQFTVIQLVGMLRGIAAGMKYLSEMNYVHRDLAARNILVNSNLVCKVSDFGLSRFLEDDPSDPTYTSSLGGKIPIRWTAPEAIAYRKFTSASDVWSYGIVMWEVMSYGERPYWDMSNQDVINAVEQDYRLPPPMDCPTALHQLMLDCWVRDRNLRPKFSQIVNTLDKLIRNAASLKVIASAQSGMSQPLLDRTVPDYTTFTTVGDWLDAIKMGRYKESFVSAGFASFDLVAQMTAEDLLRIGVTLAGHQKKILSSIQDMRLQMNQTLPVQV
Particulars: at 1 µM; call rule not given here.

In assay [2] the target is T1, Ephrin type-B receptor 3 (Homo sapiens). Particulars: at 10 µM.
For assay [3], the target named is T2, Ephrin type-B receptor 4 (Homo sapiens) (UniProt P54760).
T2 sequence (whole entry): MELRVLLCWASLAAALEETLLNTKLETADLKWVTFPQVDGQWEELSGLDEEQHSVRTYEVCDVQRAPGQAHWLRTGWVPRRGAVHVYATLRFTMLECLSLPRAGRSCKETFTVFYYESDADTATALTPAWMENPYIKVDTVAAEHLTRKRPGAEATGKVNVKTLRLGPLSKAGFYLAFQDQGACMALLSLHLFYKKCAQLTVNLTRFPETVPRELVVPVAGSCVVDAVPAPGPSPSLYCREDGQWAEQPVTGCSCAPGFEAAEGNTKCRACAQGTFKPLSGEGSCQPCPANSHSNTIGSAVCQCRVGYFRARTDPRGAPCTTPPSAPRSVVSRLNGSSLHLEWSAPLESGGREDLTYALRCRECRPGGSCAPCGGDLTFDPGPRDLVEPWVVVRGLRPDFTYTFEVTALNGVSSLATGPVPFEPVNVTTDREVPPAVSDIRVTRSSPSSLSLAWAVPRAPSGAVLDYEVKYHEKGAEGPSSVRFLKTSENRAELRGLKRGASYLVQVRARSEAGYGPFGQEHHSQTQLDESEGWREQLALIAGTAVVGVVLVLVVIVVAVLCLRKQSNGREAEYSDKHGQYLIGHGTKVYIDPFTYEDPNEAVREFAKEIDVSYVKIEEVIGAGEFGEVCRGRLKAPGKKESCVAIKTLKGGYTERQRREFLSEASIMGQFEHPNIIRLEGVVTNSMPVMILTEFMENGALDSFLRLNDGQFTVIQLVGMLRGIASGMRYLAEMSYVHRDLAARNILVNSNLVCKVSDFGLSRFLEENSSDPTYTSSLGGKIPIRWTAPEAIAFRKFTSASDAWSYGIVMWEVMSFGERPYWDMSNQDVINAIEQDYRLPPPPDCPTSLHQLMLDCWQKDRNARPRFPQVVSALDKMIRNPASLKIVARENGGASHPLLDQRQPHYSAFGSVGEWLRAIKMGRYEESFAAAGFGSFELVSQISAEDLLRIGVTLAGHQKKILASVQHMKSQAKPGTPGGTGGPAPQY
Particulars: at 1 µM.

In assay [4] the target is T2, Ephrin type-B receptor 4 (Homo sapiens). Particulars: at 10 µM.
For assay [5], the target named is Receptor tyrosine-protein kinase erbB-4 (Homo sapiens) (UniProt Q15303). Particulars: at 10 µM.
The target in assay [6] is Focal adhesion kinase 1 (Homo sapiens) (UniProt Q05397). Particulars: at 1 µM.
Sequence of Focal adhesion kinase 1 (Homo sapiens) (Q05397 2-1052 limits assumed): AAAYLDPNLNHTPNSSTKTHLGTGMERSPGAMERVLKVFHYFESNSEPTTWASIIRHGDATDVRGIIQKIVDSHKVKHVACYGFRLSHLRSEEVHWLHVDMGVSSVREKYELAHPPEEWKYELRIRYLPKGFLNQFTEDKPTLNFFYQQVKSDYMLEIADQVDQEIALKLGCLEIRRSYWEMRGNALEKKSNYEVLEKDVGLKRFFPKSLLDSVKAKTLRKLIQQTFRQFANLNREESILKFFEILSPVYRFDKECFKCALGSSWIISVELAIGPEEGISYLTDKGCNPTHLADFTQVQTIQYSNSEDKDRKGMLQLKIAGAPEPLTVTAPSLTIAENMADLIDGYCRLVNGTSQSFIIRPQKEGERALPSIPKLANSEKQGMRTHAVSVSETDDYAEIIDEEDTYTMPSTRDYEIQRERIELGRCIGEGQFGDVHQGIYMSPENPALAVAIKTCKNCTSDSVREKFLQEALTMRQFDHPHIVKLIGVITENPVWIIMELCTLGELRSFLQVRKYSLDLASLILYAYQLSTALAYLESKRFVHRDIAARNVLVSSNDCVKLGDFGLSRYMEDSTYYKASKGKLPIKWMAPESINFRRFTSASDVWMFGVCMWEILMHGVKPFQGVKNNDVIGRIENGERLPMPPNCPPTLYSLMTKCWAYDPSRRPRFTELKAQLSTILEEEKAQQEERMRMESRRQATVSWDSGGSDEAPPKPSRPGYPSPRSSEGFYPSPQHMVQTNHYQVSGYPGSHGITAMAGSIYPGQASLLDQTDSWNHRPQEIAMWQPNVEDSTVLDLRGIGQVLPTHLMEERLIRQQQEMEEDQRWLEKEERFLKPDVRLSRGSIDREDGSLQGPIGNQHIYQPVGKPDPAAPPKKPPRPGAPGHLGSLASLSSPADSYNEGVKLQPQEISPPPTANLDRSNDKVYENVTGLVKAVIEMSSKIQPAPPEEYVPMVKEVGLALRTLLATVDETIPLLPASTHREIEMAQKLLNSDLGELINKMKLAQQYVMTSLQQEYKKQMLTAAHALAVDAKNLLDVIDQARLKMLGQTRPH
Assay [7] shares this target. Particulars: at 10 µM.
Assay [8] deals with Fibroblast growth factor receptor 1 (Homo sapiens) (UniProt P11362). Particulars: at 1 µM.
Sequence of Fibroblast growth factor receptor 1 (Homo sapiens) (P11362 22-822 limits assumed): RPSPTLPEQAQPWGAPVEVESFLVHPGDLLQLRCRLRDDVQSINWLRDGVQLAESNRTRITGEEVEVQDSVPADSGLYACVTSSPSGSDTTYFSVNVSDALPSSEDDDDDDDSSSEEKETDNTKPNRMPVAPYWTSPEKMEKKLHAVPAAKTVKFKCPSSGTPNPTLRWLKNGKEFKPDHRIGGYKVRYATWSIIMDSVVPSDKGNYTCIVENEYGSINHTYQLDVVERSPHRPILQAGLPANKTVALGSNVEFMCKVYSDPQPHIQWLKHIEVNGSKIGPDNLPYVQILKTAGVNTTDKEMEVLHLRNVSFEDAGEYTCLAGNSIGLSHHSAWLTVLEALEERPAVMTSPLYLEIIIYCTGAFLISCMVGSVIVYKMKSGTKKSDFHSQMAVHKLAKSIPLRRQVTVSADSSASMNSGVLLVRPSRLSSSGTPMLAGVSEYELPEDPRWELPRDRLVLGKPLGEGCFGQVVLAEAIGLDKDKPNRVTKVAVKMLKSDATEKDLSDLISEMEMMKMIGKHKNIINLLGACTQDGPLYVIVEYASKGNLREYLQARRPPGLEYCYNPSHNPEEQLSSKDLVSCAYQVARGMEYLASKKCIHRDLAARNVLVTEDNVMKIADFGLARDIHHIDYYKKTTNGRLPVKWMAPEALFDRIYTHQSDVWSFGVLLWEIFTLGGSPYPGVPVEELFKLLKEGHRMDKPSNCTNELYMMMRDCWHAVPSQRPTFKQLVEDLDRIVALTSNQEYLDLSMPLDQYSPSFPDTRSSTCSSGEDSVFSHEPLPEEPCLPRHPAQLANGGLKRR
For assay [9] the target is unchanged. Particulars: at 10 µM.
Assay [10] deals with Fibroblast growth factor receptor 2 (Homo sapiens) (UniProt P21802). Particulars: at 1 µM.
Sequence of Fibroblast growth factor receptor 2 (Homo sapiens) (P21802 22-821 limits assumed): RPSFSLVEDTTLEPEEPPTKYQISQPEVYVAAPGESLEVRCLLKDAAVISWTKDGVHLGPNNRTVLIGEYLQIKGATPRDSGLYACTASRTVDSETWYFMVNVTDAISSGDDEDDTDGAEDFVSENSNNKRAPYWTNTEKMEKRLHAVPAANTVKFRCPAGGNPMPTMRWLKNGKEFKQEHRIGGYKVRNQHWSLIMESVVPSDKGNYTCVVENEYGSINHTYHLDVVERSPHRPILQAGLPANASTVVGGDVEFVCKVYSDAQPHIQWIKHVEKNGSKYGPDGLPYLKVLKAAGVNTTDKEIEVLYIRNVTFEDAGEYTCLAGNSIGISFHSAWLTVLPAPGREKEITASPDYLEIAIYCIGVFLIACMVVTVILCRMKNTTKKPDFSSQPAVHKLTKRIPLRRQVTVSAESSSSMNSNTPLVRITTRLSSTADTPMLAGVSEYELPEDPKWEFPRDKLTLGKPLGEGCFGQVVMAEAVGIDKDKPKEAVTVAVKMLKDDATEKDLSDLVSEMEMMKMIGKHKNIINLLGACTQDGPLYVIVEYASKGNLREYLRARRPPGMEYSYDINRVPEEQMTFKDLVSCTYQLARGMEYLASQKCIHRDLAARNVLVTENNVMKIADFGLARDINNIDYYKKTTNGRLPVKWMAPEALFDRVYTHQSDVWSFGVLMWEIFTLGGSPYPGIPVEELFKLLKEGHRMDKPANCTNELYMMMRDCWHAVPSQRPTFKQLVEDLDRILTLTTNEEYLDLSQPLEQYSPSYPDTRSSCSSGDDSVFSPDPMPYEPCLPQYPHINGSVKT
Assay [11] shares this target. Particulars: at 10 µM.
The target in assay [12] is Tyrosine-protein kinase Fer (Homo sapiens) (UniProt P16591). Particulars: at 1 µM.
Sequence of Tyrosine-protein kinase Fer (Homo sapiens) (P16591 whole entry, looked up): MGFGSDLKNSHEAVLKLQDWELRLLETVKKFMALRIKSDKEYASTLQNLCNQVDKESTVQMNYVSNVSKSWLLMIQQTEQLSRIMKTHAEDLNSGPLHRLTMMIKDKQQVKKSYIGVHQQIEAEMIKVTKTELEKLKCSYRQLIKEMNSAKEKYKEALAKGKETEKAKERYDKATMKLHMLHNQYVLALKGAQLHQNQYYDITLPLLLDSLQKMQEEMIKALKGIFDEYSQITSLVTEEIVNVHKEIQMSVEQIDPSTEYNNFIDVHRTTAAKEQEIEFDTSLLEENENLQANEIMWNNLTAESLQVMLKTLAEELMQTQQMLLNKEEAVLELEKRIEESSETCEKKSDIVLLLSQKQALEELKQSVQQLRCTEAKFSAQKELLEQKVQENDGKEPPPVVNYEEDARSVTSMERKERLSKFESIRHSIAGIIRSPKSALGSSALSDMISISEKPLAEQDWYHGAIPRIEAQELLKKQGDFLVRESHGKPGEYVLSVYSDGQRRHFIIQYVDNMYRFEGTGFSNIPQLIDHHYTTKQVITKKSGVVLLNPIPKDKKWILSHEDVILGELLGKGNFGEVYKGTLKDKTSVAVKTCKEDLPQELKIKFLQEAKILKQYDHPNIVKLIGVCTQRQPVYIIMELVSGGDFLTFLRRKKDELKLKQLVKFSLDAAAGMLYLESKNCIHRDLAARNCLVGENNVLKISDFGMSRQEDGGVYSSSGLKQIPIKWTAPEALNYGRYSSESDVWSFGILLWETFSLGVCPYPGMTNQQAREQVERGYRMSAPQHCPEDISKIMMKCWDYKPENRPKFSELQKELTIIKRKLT
Assay [13] deals with T3, Ephrin type-B receptor 1 (Homo sapiens) (UniProt P54762).
T3 sequence (whole entry): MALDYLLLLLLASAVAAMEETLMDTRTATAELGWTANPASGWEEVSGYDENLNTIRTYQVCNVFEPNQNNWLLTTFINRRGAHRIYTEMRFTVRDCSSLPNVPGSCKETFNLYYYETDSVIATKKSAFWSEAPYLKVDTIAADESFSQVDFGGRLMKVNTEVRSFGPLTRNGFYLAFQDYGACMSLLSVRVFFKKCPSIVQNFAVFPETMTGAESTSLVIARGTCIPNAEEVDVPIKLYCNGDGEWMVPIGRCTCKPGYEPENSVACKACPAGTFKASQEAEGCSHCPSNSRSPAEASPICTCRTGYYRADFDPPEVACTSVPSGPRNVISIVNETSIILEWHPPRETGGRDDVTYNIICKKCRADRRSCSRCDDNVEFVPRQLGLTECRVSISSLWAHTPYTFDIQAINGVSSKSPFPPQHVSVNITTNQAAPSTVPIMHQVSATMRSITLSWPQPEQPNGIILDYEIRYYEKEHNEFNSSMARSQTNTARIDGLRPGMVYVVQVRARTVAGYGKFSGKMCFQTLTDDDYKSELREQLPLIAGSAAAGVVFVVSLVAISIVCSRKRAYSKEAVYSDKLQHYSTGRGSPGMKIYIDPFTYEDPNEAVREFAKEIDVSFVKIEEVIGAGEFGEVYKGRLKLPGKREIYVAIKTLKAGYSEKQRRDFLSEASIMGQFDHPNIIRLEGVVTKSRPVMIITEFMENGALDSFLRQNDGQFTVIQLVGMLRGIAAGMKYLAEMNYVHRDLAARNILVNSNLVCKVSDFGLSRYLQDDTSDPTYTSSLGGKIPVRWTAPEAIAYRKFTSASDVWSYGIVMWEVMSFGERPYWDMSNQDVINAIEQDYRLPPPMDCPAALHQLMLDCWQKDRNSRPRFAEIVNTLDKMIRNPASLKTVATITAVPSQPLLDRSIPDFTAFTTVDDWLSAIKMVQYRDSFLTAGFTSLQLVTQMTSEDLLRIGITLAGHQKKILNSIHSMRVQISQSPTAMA
Particulars: at 10 µM.

Assay [14] addresses Receptor tyrosine-protein kinase erbB-4 (Homo sapiens) (UniProt Q15303). Particulars: at 1 µM.
Assay [15] addresses Fibroblast growth factor receptor 3 (Homo sapiens) (UniProt P22607). Particulars: at 1 µM.
The target is the same in assay [16]. Particulars: at 10 µM.
Assay [17] deals with Fibroblast growth factor receptor 4 (Homo sapiens) (UniProt P22455). Particulars: at 10 µM.
Sequence of Fibroblast growth factor receptor 4 (Homo sapiens) (P22455 22-802 limits assumed): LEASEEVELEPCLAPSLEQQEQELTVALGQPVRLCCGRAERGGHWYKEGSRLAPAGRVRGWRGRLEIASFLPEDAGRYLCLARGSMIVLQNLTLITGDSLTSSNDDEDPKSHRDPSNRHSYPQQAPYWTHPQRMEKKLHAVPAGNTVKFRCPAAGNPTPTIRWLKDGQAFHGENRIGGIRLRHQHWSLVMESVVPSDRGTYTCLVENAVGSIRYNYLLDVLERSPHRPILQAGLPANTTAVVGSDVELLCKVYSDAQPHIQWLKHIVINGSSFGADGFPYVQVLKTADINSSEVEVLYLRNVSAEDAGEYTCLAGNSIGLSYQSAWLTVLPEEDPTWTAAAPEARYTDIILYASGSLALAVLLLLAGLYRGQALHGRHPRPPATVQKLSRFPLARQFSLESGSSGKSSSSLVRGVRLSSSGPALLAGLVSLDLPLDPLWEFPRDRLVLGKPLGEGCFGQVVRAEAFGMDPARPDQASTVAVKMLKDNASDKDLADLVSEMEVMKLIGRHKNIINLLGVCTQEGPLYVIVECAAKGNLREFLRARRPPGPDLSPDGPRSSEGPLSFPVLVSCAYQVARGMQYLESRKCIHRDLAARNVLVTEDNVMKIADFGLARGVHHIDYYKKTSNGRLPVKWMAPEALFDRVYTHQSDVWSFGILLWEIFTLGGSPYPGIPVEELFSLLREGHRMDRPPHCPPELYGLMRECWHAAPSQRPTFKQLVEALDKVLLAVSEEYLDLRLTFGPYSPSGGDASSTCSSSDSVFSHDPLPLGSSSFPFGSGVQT
For assay [18] the target is unchanged. Particulars: at 1 µM.
In assay [19] the target is T4, Ephrin type-B receptor 2 (Homo sapiens) (UniProt P29323).
T4 sequence (whole entry): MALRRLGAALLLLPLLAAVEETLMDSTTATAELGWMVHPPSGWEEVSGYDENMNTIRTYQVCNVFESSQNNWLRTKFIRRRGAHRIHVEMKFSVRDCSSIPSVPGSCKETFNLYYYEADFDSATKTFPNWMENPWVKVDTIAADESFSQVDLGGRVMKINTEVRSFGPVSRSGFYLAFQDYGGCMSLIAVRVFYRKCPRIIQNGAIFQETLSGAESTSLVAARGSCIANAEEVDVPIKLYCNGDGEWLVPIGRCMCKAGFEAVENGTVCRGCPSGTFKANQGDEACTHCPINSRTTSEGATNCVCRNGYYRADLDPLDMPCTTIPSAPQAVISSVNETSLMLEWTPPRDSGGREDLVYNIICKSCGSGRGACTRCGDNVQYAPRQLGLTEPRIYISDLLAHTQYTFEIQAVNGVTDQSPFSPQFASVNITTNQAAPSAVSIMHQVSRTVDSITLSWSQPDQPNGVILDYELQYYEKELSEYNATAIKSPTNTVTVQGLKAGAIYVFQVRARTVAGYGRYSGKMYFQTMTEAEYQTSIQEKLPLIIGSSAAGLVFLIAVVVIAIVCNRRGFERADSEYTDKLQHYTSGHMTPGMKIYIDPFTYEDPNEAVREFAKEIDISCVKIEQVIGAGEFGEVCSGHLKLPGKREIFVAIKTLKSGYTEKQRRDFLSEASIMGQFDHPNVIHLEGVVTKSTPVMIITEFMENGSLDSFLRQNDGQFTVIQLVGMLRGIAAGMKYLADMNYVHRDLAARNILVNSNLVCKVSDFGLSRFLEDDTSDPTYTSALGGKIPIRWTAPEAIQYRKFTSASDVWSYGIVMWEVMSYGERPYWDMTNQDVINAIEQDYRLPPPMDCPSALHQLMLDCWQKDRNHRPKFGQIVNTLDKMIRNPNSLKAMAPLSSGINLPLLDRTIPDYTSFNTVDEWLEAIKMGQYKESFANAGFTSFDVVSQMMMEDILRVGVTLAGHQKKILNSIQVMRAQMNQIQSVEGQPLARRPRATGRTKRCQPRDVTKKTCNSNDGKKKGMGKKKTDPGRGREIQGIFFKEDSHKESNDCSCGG
Particulars: at 1 µM.

The target of assay [20] is T4, Ephrin type-B receptor 2 (Homo sapiens). Particulars: at 10 µM.

Structures are written as SMILES.

For orientation: residual activity means the signal under treatment as a percentage of the control signal.

Sequence of Fibroblast growth factor receptor 3 (Homo sapiens) (P22607 23-806 limits assumed): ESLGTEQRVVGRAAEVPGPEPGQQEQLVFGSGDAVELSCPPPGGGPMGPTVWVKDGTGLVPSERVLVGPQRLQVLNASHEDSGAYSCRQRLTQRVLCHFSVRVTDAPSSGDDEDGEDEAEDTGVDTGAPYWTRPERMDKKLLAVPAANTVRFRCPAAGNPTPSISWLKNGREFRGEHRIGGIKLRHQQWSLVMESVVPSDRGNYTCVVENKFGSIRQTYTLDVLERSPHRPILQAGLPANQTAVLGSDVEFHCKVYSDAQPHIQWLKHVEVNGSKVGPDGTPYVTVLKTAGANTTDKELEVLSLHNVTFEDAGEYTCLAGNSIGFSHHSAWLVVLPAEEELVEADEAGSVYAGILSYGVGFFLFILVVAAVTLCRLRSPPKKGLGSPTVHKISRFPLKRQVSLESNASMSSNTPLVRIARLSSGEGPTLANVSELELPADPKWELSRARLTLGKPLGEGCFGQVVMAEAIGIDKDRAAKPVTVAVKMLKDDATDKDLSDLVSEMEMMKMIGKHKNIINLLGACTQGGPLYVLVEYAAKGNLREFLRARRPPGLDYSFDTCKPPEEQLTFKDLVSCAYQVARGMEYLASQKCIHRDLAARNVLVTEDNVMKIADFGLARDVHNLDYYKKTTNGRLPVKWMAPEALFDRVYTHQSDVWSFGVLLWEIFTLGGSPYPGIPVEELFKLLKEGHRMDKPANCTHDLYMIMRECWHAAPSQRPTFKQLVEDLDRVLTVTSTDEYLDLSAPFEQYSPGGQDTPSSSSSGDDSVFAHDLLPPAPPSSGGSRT

As to `NCCNc1ncc(C(N)=O)c(Nc2cccc(C(F)(F)F)c2)n1`, the residual activity is 113% (inactive) in [1]; 111% in assay [2]; 102% in assay [3]; 101% in [4]; 75% in assay [5]; 64% in assay [6]. The residual activity in [7] came to 7%; in assay [8], 113%; in [9] it was 68%; in assay [10] it was 100%; in [11], 80%; in assay [12] it was 102%.
With `O=C1NC(=O)C(c2cn(CCCO)c3ncccc23)=C1c1cnccn1`, the residual activity is 94% (inactive) in [1]; 99% in assay [2]; 92% in assay [3]; 98% in assay [4]; 80% in assay [8]; 68% in [9]. Further, the residual activity in [10] worked out at 91%; in assay [11], 81%; in [12] it was 89%.
With `O=C(O)/C=C/c1cc(Br)c(Br)c(Br)c1Br`, the residual activity was 89% in assay [13]; 105% in [3]; 90% in [4]; 59% in assay [14]; 45% in [5]; 98% in [6]. Besides, the residual activity in [7] was 98%; in assay [11], 94%; in assay [15] it was 103%; in [16] it was 99%; in assay [17], 96%; in assay [12], 97%.
Turning to `Nc1n[nH]c2nc3ccccc3nc12`, the residual activity came out at 97% in assay [3]; 77% in assay [4]; 87% in assay [5]; 97% in assay [6]; 83% in assay [7]; 122% in [10]. The residual activity stood at 84% in assay [11], 120% in [18] and 90% in assay [12].
For `O=c1cc(N2CCOCC2)oc2c(-c3ccccc3)cccc12`, the residual activity in [14] is 79%; in [5], 65%; in [9], 81%; in [15], 101%; in [16], 73%; in [17], 70%. Moreover, the residual activity in assay [12] came out at 101%.
As for `O=C1C(Cl)=C(N2C(=O)CCC2=O)C(=O)c2ccccc21`, the residual activity in [13] worked out at 93%; in assay [3], 93%; in assay [4] it was 81%; in assay [6], 93%; in assay [7], 90%; in [8], 118%. Also, the residual activity is 94% in [9]; 100% in [10]; 89% in assay [11]; 98% in assay [18]; 91% in [17]; 87% in assay [12].
`COc1ccc(COc2ccc(Cc3cnc(N)nc3N)cc2OC)cc1`: the residual activity in assay [19] was 108%; in [20], 129%; in assay [1], 114% (inactive); in assay [2], 110%; in [3], 99%; in [4], 113%. Besides, the residual activity came to 99% in assay [14]; 70% in assay [5]; 115% in [6]; 112% in [8]; 112% in assay [10]; 76% in assay [11]. The residual activity in assay [18] was determined as 131%.
On to `Cc1cc(C)c(/C=C2\C(=O)Nc3ccccc32)[nH]1`, for which the residual activity in [6] is 52%; in [7], 9%; in assay [8] it was 65%; in assay [9], 13%; in assay [15], 80%; in assay [16] it was 68%. Besides, the residual activity was 124% in [18] and 100% in [12].

The values are drawn from ChEMBL document CHEMBL2218924, “A broad activity screen in support of a chemogenomic map for kinase signalling research and drug discovery” (Biochem J, 2013).
